In the library only some 3.7% were active in any assay of this set; here they are far more common.
IL-2 act: qHTS of IL-2 Activators. IL-2 activation reporter assay, cell-based qHTS; stimulated with anti-CD3/CD4/CD28 beads; in transgenic mouse T cells. activation, % (series mostly up to about 46 µM). hit rate 0.065% among 360,000. AID 652025, 2013; in the data active = activation above about 50%; inconclusive = mostly about 30% to 49%
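Quantitative HTS in unstimulated transgenic mouse T cells, with memory T cells as non-tolerant control and PMA/ionomycin as tolerance-bypass control. Compound pretreatment lasted 60 minutes before 18 h bead stimulation; EGFP/DsRed fluorescence read.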
ClpP mod: qHTS Assay for Activators of ClpP. ATP-dependent Clp protease proteolytic subunit (Bacillus subtilis (strain 168)), P80244. purified B. subtilis ClpP, FRET peptide cleavage, 20 min. Potency, µM (top dose mostly 57.5 µM). hit rate 1.9% among 340,000; active = well fitted falling curve with a large enough effect; inconclusive = small, poorly fitted or top-dose-only effect; inactive = no such curve, though single readings can be large or run the other way; also: the source files actives as falling curves though it sought activators and does not explain the sign; nearly all actives have a fitted effect of over 65% in size
Target sequence (P80244 whole entry, looked up): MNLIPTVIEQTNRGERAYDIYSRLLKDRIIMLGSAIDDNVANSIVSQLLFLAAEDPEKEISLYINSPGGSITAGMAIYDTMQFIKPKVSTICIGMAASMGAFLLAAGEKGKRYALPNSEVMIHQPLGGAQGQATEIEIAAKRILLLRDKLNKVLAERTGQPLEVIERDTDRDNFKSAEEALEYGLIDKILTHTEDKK
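Buffer: 100 mM Tris/HCl pH8, 100 mM KCl, 0.05% low protease BSA, 2.5% glycerol, 0.01% Tween-20. ClpP 10 microg/mL final; 20 min RT; delta FRET normalized to ADEP and DMSO controls.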
miR-21 reporter: qHTS Assay for Modulators of miRNAs and/orActivators of miR-21; HeLa miR-21 FLuc reporter, luciferase, 48 h; Potency, µM (doses to about 38.3 µM), most hits filed as activators; 340,000 tested, under 10 active; AID 2288, 2010;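 also: miR-21 action dims this reporter so a rising signal means less miR-21 action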
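HeLa miR-21-FLuc reporter line, endogenous miR-21; 2000 cells/well in DMEM/10% FBS; compound titration up to ~40uM final, 48 h, 37 degree Celsius; luciferase detection reagent, 15 min lysis, CCD luminescence.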
Nrf2 inh: Nrf2 qHTS screen for inhibitors; A549 ARE-Fluc reporter, luciferase luminescence, 18-24 h; Potency, µM (top dose mostly 46 µM), most hits filed as inhibitors; hit rate 2.1% among 360,000; AID 504444, 2011; also: nearly all actives have a fitted effect of over 60% in size
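Reporter: ARE-Fluc in A549. Exposure: 18-24 h, 37 °C, 5% CO2, 5% FBS OPTI-MEM. Readouts: fluorescent cytotoxicity (CellTiter-Fluor), then luminescent Nrf2 signal after BugLite.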
A549 tox: Nrf2 qHTS screen for inhibitors: counterscreen for cytotoxicity. A549 ARE-Fluc cells, CellTiter-Fluor viability, 18-24 h. Potency, µM (top dose mostly 46 µM), actives largely listed as inhibitors. AID 504648, 2011. hit rate 0.16% among 390,000
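A549 ARE-Fluc cells in 5% FBS OPTI-MEM, 5000 cells/well, rested 2 h then exposed to compounds in concentration-response for 18-24 h at 37 °C. Viability by CellTiter-Fluor fluorescence (Ex 405/Em 525) after 30 min; luciferase luminescence (BugLite, 15 min, RT) read afterwards.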
Nrf2 ARE act: qHTS of Nrf2 Activators; AREc32 ARE-luciferase reporter (MCF7-derived line), luminescence, 24 h; Potency, µM (doses to about 46.1 µM), actives largely listed as activators; hit rate 0.31% among 410,000; AID 624171, 2012; also: nearly all actives have a fitted effect of over 65% in size
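For detection, Steady-Glo was added and plates sat 30 min at RT; before that, AREc32_Fluc cells grown overnight in OPTI-MEM/5% FBS had been treated with 23 nL compound for 24 hr at 37 deg C.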
Hits are given with their value; - = inactive; ? = inconclusive; . = no result given; ! = not active in a repeat; [ ] = another dose, or the depositor's remark. Unless noted, calls follow the shape of the dose curve; as a rule, active = well fitted curve in the direction sought with a large enough effect; inconclusive = small, poorly fitted or top-dose-only effect, or another doubt; inactive = no such curve, though single readings can be large; an effect the other way counts as inactive or inconclusive.

SMILES	IL-2 act	ClpP mod	miR-21 reporter	Nrf2 inh	A549 tox	Nrf2 ARE act
Nc1c(-c2ccccc2)cc[nH]c1=O	.	.	.	-	-	.
CSc1cccc(NC(=O)CN2C(=O)COc3ccc(Cl)cc32)c1	.	-	-	16µM	-	-
COc1ccc(-n2nc(C(=O)NCc3ccco3)c3c4ccccc4n(C)c3c2=O)cc1	-	-	-	-	-	?
O=C(OCC(=O)N1N=C(c2ccc(Cl)cc2)CC1c1ccco1)c1cccnc1 (centres undefined)	-	-	.	?	-	20µM
O=C(NC(Nc1nc2ccc([N+](=O)[O-])cc2s1)(C(F)(F)F)C(F)(F)F)c1ccccc1Cl	-	-	-	1.8µM	5.8µM	-
CC1=C(C(=O)OC2CCCCCC2)C(c2c(Cl)cccc2Cl)CC(=O)N1 (centres undefined)	.	-	-	20.6µM	-	-
O=C(NCC1CCOCC1)c1cc(COc2cccc(C(F)(F)F)c2)on1	-	-	-	23µM	-	-
CCOc1cc(C=O)cc(N=Nc2cccc([N+](=O)[O-])c2)c1O	-	.	-	-	-	10µM
COc1ccc(-n2nc(C(=O)O)c3csc(N)c3c2=O)cc1	.	.	.	-	-	.
CN(C)S(=O)(=O)c1cccc(-c2cn3cc(Cl)ccc3n2)c1	-	28µM	-	.	-	-
CCOC(=O)c1ccccc1NC(=O)CSc1nc2cn(CC)nc2c(=O)n1Cc1ccc(Cl)cc1	.	-	-	?	?	-
CCC1(C)CC(=O)N(c2ccc(F)c(Cl)c2)C(=O)C1	-	-	-	-	-	-
CN(C)S(=O)(=O)c1cccc(-c2cn3ccccc3n2)c1	-	?	-	-	-	-
COCCCNC(=O)c1c(N)n(/N=C/c2cccnc2)c2nc3ccccc3nc12	-	-	-	?	-	-
CCN(Cc1ccccc1)c1ccc(/C=N/N=C(N)N)cc1	-	25µM	?	-	-	-
CC(C)c1cnc2c(c1SCC(=O)N1CCCCC1)c(=O)n(C)c(=O)n2C	.	-	-	.	-	-
CCN(Cc1ccccc1)C(=O)c1cc2ccc3cccnc3c2[nH]1	.	-	-	-	-	-
O=c1cc(N2CCCCC2)c(-c2ccccc2)nn1Cc1c(Cl)cccc1Cl	-	-	-	18µM	?	-
Cc1nc(C(C)Nc2ncnc3ccc(-c4ccc5c(c4)OCO5)cc23)cs1 (centres undefined)	.	.	.	-	-	.
CCC(C)c1ccc(S(=O)(=O)N2CCN(C(=O)c3ccc(Cl)c(S(=O)(=O)N4CCOCC4)c3)CC2)cc1 (centres undefined)	-	-	.	10µM	-	-
CN(CCO)c1nc(-c2cccs2)nc2ccccc12	.	-	.	-	-	.
Cn1c(=O)cc(SCC(=O)NCCc2ccc(Cl)cc2)c2cc(Cl)ccc21	.	-	-	-	-	-
CC(=O)Nc1ccc(OCc2cccc(-c3nc4ccccc4c(=O)n3Cc3ccco3)c2)cc1	.	.	.	?	-	.
O=C(OCC#CCSc1nnc(-c2cccc(F)c2)o1)c1ccc(F)cc1	.	.	.	-	-	.
Cc1ccc(CN(Cc2ccco2)C(=O)COc2ccc(C(C)C)cc2)cc1	.	-	-	18µM	-	-
SMILES	IL-2 act	ClpP mod	miR-21 reporter	Nrf2 inh	A549 tox	Nrf2 ARE act
CSc1cccc(NC(=O)CC(c2cccs2)N2Cc3ccccc3C2=O)c1 (centres undefined)	.	-	-	-	-	-
COc1ccc(OCC(=O)Nc2c3c(nn2C(C)(C)C)CSC3)cc1	-	.	-	12µM	-	-
COc1ccc(C(=O)Nc2ccc3oc(-c4cccnc4)nc3c2)cc1OC	-	?	-	13µM	-	-
CN(Cc1ccc(C(C)(C)C)cc1)C(=O)C1CCN(C(=O)Nc2ccccc2)CC1	-	.	.	21µM	-	-
Cc1cccn2c(=O)c3cc(C(=O)N(C)C)n(C)c3nc12	-	16µM	-	-	-	-
Cc1ccc(NC(=O)N2CC=C(c3c[nH]c4ccccc34)CC2)cc1Cl	.	-	-	.	-	-
C=CCNC(=O)C(C#N)c1nc2ccccc2nc1N1CCN(Cc2ccccc2)CC1 (centres undefined)	67	-	-	-	-	-
O=C(NCc1cccs1)c1ccc(CSc2nc3cccnc3n2Cc2ccc(F)cc2)cc1	.	-	-	18µM	-	-
CCc1nn2c(=O)cc(COC(=O)c3cccc(NC(=O)c4cccs4)c3)nc2s1	.	-	-	.	-	-
O=C(O)c1ccccc1-c1cc2ccccc2[nH]1	-	-	.	-	-	-
Cc1ccc(S(=O)(=O)NCC(=O)OCC(=O)Nc2cccc(S(=O)(=O)NC3=NCCCCC3)c2)cc1	-	25µM	-	-	-	-
Cc1ccc(C(=O)NCC(=O)OCc2cc(=O)n3ccsc3n2)cc1	.	-	-	-	-	-
Cc1ccc(CNS(=O)(=O)c2cc(C(=O)Nc3cccc(C(F)(F)F)c3)ccc2F)cc1	.	-	?	.	-	-
CC(C)CNC(=S)N1CCN(c2nc(-c3ccc(Cl)cc3)cs2)CC1	-	.	-	18.4µM	-	-
CCOC(=O)c1cccc(NC(=O)CCc2c(C)nn(-c3ccc(N4CCOCC4)nn3)c2C)c1	.	-	-	?	-	-
Cc1ccc(S(=O)(=O)N(C)CCN(C)c2nc(-c3cccs3)nc3ccccc23)cc1	.	32µM	.	-	-	.
O=C(COC(=O)Cn1nnc2ccccc21)Nc1ccccc1Br	-	28.2µM	-	-	-	-
CC1CCN(C(=O)N2c3ccccc3Sc3ccccc32)CC1	-	-	-	.	-	-
CCC(=O)N1CCc2cc(Br)cc(S(=O)(=O)CCC(=O)Nc3cccc(Cl)c3)c21	.	-	-	-[9.27 µM]	-	-
CCOc1ccc2ncc(C(=O)c3ccc(OC)cc3)c(N3CCN(CC)CC3)c2c1	-	-	-	-	-	-
c1csc(-c2nc(-c3ccc(-c4ccon4)s3)no2)c1	-	-	-	?	-	5.6µM
Cc1ccc(OCC(=O)N(Cc2ccccc2)C2CCS(=O)(=O)C2)c([N+](=O)[O-])n1 (centres undefined)	-	-	-	-	-	-
Cc1cccc(N2CCN(C(=O)Nc3cn(CC(C)C)c(=O)c4ccccc34)CC2)c1C	.	-	-	?	-	-
CCc1ccc2oc(-c3cc(N)ccc3Cl)nc2c1	-	?	-	?	-	-
COCCCNC(=O)C(C#N)c1nc2ccccc2nc1N1CCN(Cc2ccccc2)CC1 (centres undefined)	96	-	-	?	?	-
CSc1cccc(NC(=O)C2CCN(S(=O)(=O)c3ccc(F)cc3)CC2)c1	-	-	-	15µM	-	-
Cc1cc(OCC(=O)NNC(=O)c2ccncc2)cc(C)c1Cl	-	-	-	-	-	-
